This is an account of results in PubChem BioAssay.

For part of these data: Potency and affinity values are given separately. Calls of active or inactive are those of the source. Unless noted, the rule behind the calls is not given here.

Assay [1] concerns the target Cell division control protein 42 homolog (Homo sapiens) (UniProt P60953). Put plainly: activated mutant Cdc42 GTP-binding inhibitors, dose response, biochemical, multiplex bead flow cytometry, Bodipy-FL-GTP (AID 1333;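 active = fitted half-maximal concentration within the tested dose range, moderate curve steepness, a statistically real signal drop, and little compound fluorescence or tag-binding interference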). In general terms: In flow cytometry, cells or beads pass a laser one at a time.
For assay [2] the target is unchanged. Put plainly: wildtype Cdc42 GTP-binding inhibitors, dose response, biochemical, multiplex bead flow cytometry, Bodipy-FL-GTP (AID 1334;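 active = fitted half-maximal concentration within the tested range, moderate curve steepness, significant signal drop, and little compound fluorescence or bead-linkage interference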). To be noted: bead-based flow cytometry, Bodipy-FL-GTP binding to GST-Cdc42; at 100 µM (top of the series) unless noted.
Assay [3] concerns the target GTPase HRas (Homo sapiens) (UniProt P01112). Briefly: inhibitors of GTP binding to wildtype Ras, dose response, biochemical, multiplex bead flow cytometry (AID 1335;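 active = fitted half-maximal concentration within 10 nM to 100 µM, steepness 0.5 to 2, significant signal drop, low assay interference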). As to conditions: bead-based flow cytometry, Bodipy-GTP binding to GST-Ras; at 100 µM (top of the series) unless noted.
The subject of assay [4] is Ras-related protein Rab-7a (dog), GTP binding. Briefly: Rab7 GTP binding inhibitors, potency, dose response, biochemical, wildtype, multiplex bead flow cytometry (AID 1336).
For assay [5], the target named is Ras-related C3 botulinum toxin substrate 1 (Homo sapiens) (UniProt P63000). Briefly: wildtype Rac1 GTP binding inhibitors, dose response, biochemical, multiplex bead flow cytometry (AID 1340;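 active = dose curve with midpoint inside tested range, moderate steepness, plateau gap beyond fit error, low compound glow and bead-link interference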). To be noted: GST-Rac1 beads, Bodipy-FL-GTP binding; at 100 µM (top of the series) unless noted.
Assay [6] addresses GTPase HRas (Homo sapiens) (UniProt P01112). Briefly: activated Ras mutant GTP binding inhibitors, dose response, biochemical, multiplex bead flow cytometry (AID 1341;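 active = dose-response curve with midpoint inside the tested range, moderate steepness, significant amplitude and little compound fluorescence or bead-attachment interference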;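 note: GST-tagged constitutively activated Ras mutant immobilized on beads and multiplexed with other GTPases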).

Chain of Cell division control protein 42 homolog (Homo sapiens) (P60953 whole entry, looked up): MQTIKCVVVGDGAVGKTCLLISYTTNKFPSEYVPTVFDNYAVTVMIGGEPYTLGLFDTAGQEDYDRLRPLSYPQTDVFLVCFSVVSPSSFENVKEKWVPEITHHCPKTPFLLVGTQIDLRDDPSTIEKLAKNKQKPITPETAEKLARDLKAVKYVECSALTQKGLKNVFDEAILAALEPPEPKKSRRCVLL
Chain of GTPase HRas (Homo sapiens) (P01112 whole entry, looked up): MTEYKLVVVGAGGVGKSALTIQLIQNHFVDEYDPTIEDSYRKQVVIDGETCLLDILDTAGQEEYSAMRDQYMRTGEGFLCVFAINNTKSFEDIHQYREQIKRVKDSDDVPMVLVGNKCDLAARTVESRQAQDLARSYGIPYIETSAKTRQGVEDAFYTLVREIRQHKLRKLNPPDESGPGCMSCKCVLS

With `Cc1cc(OCc2ccc(C(=O)O)o2)ccc1Cl`, the outcome in assay [1], in assay [4] and in assay [6] was inactive. Further, the fluorescence, percent of control (lower = inhibition) in assay [2] came out at 57.7%. For the same compound, the GTP binding, percent of control in assay [3] stood at 85.2%. This compound also showed a GTP binding signal, raw median fluorescence (lower = inhibition) (MCF (arbitrary fluorescence units)) in assay [5] of 31.8.

For `CCn1c2ccccc2c2nc3cc(C(=O)O)ccc3nc21`, the compound was classed as inactive in assay [1], in assay [4] and in assay [6]. Also, the fluorescence, percent of control (lower = inhibition) in assay [2] came out at 34%. In assay [3], this compound had a GTP binding, percent of control of 74.6%. For the same compound, the GTP binding signal, raw median fluorescence (lower = inhibition) (MCF (arbitrary fluorescence units)) in assay [5] was found to be 161.

With `COc1ccccc1OCCn1cc(C(=O)O)c2ccccc21`, the call in assay [1], in assay [4] and in assay [6] was inactive. Moreover, the fluorescence, percent of control (lower = inhibition) in assay [2] was 102%. Besides, the GTP binding, percent of control in assay [3] amounted to 139%. In assay [5], this compound had a GTP binding signal, raw median fluorescence (lower = inhibition) (MCF (arbitrary fluorescence units)) of 87.3.

Take `COc1ccc(S(=O)(=O)N2CCOCC2)cc1NC(=O)COc1cccnc1[N+](=O)[O-]`: the compound was called inactive in assay [1], in assay [4] and in assay [6]. The fluorescence, percent of control (lower = inhibition) in assay [2] was 36.2%. Also, the GTP binding, percent of control in assay [3] was determined as 78.7%. In assay [5], this compound gave a GTP binding signal, raw median fluorescence (lower = inhibition) (MCF (arbitrary fluorescence units)) of 190.

For the compound `Cc1cccc(OCC(=O)N/N=C/c2ccc3c(c2)OCO3)c1`, the outcome in assay [1], in assay [4] and in assay [6] was inactive. In addition, the fluorescence, percent of control (lower = inhibition) in assay [2] was 34.8%. In addition, the GTP binding, percent of control in assay [3] was 89.5%. In addition, in assay [5], the GTP binding signal, raw median fluorescence (lower = inhibition) (MCF (arbitrary fluorescence units)) worked out at 256.

Regarding `O=C(OCCN1CCCCC1)c1cc2ccccc2o1`, the outcome in assay [1], in assay [4] and in assay [6] was inactive. Besides, in assay [2], the fluorescence, percent of control (lower = inhibition) amounted to 34.8%. The same compound had a GTP binding, percent of control in assay [3] of 79.9%. The same compound had a GTP binding signal, raw median fluorescence (lower = inhibition) (MCF (arbitrary fluorescence units)) in assay [5] of 271.

In the case of `O=C(Nc1cccc(Cl)c1)Nc1ccnc(-c2cccnc2)n1`, the compound was classed as inactive in assay [1], in assay [4] and in assay [6]. Also, the fluorescence, percent of control (lower = inhibition) in assay [2] was 33.8%. The GTP binding, percent of control in assay [3] came to 72.8%. In assay [5], the GTP binding signal, raw median fluorescence (lower = inhibition) (MCF (arbitrary fluorescence units)) was 155.

With `COC(=O)c1cn(CCOc2ccccc2)c2ccccc12`, the result in assay [1], in assay [4] and in assay [6] was inactive. Moreover, the fluorescence, percent of control (lower = inhibition) in assay [2] was 34.2%. For the same compound, the GTP binding, percent of control in assay [3] was 83%. In assay [5], this compound came in with a GTP binding signal, raw median fluorescence (lower = inhibition) (MCF (arbitrary fluorescence units)) of 225.

With `O=C(O)c1c(C(F)(F)F)ccnc1NCc1ccccc1`, the compound was classed as inactive in assay [1], in assay [4] and in assay [6]. The fluorescence, percent of control (lower = inhibition) in assay [2] turned out to be 61.8%. The GTP binding, percent of control in assay [3] came out at 224%. In assay [5], this compound came in with a GTP binding signal, raw median fluorescence (lower = inhibition) (MCF (arbitrary fluorescence units)) of 57.2.

With `Cc1ccc(C(=O)O)c(OCc2ccccc2C)c1`, the call in assay [1], in assay [4] and in assay [6] was inactive. The fluorescence, percent of control (lower = inhibition) in assay [2] came out at 62.4%. Moreover, the GTP binding, percent of control in assay [3] was found to be 208%. In assay [5], the GTP binding signal, raw median fluorescence (lower = inhibition) (MCF (arbitrary fluorescence units)) was 59.3.

In the case of `Cc1cc(NCc2sc(C(=O)O)cc2C)ccc1Br`, the compound was classed as inactive in assay [1], in assay [4] and in assay [6]. The fluorescence, percent of control (lower = inhibition) in assay [2] amounted to 57.8%. This compound also gave a GTP binding, percent of control in assay [3] of 81.7%. This compound also showed a GTP binding signal, raw median fluorescence (lower = inhibition) (MCF (arbitrary fluorescence units)) in assay [5] of 33.8.

For the compound `CCc1nnc2c(N(C)C)nc3ccccc3n12`, the compound was called inactive in assay [1], in assay [4] and in assay [6]. The fluorescence, percent of control (lower = inhibition) in assay [2] came to 34.8%. This compound had a GTP binding, percent of control in assay [3] of 76.3%. Besides, the GTP binding signal, raw median fluorescence (lower = inhibition) (MCF (arbitrary fluorescence units)) in assay [5] was determined as 168.

Regarding `CCOC(=O)c1nn(-c2ccccc2)c(=O)cc1SC(C)C`, the outcome in assay [1], in assay [4] and in assay [6] was inactive. Besides, the fluorescence, percent of control (lower = inhibition) in assay [2] came out at 51.2%. The GTP binding, percent of control in assay [3] was found to be 61.6%. Besides, the GTP binding signal, raw median fluorescence (lower = inhibition) (MCF (arbitrary fluorescence units)) in assay [5] was 204.

Regarding `Nc1[nH]n2c(=O)c3c(nc2c1N=Nc1ccc(Cl)cc1)CCCC3`, the outcome in assay [1], in assay [4] and in assay [6] was inactive. Further, in assay [2], the fluorescence, percent of control (lower = inhibition) is 61.6%. The GTP binding, percent of control in assay [3] turned out to be 49.2%. This compound also gave a GTP binding signal, raw median fluorescence (lower = inhibition) (MCF (arbitrary fluorescence units)) in assay [5] of 188.

Consider `Cc1nnc2ccc(-c3cccc(NC(=O)c4ccc(Br)o4)c3)nn12`, for which the compound was called inactive in assay [1], in assay [4] and in assay [6]. Further, in assay [2], the fluorescence, percent of control (lower = inhibition) was determined as 34.5%. In addition, the GTP binding, percent of control in assay [3] is 81.8%. This compound yielded a GTP binding signal, raw median fluorescence (lower = inhibition) (MCF (arbitrary fluorescence units)) in assay [5] of 206.
